According to PubChem BioAssay:
For some assays here: Potency and affinity values are given separately. The source made the active and inactive calls. Unless noted, the rule behind the calls is not given here.

Tests used:
[1] = antimalarial activity against Dd2 strain (AID 2302;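 active = growth inhibition above 50% at the single 2 µM test dose, taken to imply half-maximal potency below 2 µM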;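 note: 0% = DMSO untreated growth and 100% = chloroquine plus artemisinin killed control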); settings: P. falciparum Dd2 in RBCs, LDH growth readout, 72 h; at 2 µM; stronger effect = higher value
[2] = human hepatoma cell viability loss – ATP luminescence, cytotoxicity control for P. falciparum antimalarial project, primary screen (AID 2303;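 active = inhibition above 50%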;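 note: 0% = DMSO wells and 100% = digitonin-killed cells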); settings: HepG2 viability, 24-48 h, at 10 µM, stronger effect = higher value
[3] = molecular target: L-lactate dehydrogenase (Plasmodium falciparum (isolate CDC / Honduras)) (UniProt Q27743); experiment: PfLDH activity inhibition – cell lysate, 3D7 strain, counter-screen for P. falciparum growth inhibition project (AID 2304);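 note: 0% = vehicle and 100% = reference inhibitor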; settings: P. falciparum 3D7 crude extract, LDH APAD/NBT absorbance; at 2 µM; stronger effect = higher value
Sequence of L-lactate dehydrogenase (Plasmodium falciparum (isolate CDC / Honduras)) (Q27743 whole entry, looked up): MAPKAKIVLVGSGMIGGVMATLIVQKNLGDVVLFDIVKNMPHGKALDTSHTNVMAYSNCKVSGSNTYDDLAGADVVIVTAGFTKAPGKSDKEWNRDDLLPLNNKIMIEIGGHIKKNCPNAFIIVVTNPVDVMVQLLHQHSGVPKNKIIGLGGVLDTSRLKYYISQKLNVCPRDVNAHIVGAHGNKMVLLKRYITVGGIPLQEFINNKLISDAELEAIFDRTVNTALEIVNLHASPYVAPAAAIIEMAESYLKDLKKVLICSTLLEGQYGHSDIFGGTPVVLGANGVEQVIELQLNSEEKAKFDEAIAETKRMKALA

[4] = inhibition of 3D7 malaria parasite growth – strain 3D7 (AID 2306);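 note: 0% = DMSO wells and 100% = chloroquine plus artemisinin control wells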; settings: P. falciparum 3D7 erythrocytic growth, LDH absorbance, 72 h; at 2 µM; stronger effect = higher value
[5] = molecular target: Calcium-dependent protein kinase 1 (Plasmodium falciparum (isolate 3D7)) (UniProt P62344); experiment: PfCDPK1 kinase inhibitors, biochemical, TCAMS library (AID 1159585; cut-off not given, nearly all actives have IC50 up to about 0.98 µM;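 note: inhibitors leave more ATP so luminescence rises with inhibition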); settings: recombinant PfCDPK1, Kinase-Glo ATP depletion luminescence
Sequence of Calcium-dependent protein kinase 1 (Plasmodium falciparum (isolate 3D7)) (P62344 whole entry, looked up): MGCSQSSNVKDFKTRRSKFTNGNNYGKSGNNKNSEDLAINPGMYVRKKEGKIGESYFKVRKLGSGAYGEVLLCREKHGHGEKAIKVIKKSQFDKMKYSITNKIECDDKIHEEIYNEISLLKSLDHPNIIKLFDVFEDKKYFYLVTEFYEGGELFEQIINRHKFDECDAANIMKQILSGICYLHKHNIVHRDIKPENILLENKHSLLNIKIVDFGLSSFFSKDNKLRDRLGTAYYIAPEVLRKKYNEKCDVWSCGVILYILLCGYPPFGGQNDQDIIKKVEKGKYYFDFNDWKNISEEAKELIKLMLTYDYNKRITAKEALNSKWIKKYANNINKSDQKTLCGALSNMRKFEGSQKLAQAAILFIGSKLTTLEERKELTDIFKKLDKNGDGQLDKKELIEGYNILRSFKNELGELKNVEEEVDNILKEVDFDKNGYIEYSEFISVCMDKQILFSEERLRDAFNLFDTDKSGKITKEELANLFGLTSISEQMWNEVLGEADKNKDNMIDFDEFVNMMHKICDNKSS

[6] = molecular target: Plasmodium falciparum protein kinase 6 (PK6, PF3D7_1337100) (UniProt Q8IDW1); experiment: PfPK6 kinase inhibitors, biochemical, TCAMS library (AID 1159586); settings: recombinant PfPK6, Kinase-Glo ATP depletion luminescence
Sequence of Plasmodium falciparum protein kinase 6 (PK6, PF3D7_1337100) (Q8IDW1 1-305): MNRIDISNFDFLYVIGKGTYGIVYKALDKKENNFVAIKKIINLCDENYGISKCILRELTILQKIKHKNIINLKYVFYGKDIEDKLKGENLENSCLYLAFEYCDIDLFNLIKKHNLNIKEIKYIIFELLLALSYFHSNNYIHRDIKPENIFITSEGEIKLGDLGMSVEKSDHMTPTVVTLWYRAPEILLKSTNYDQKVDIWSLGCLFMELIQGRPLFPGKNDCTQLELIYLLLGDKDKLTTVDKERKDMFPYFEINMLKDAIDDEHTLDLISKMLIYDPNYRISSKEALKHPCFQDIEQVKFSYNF

[7] = molecular target: Protein kinase 7 (PK7), Plasmodium falciparum 3D7 (PF3D7_0213400) (UniProt Q7YTF7); experiment: inhibition of Plasmodium PK7 catalytic activity – biochemical, TCAMS antimalarial set, Kinase-Glo luminescence (AID 1159587); settings: recombinant PfPK7, Kinase-Glo ATP depletion luminescence
Sequence of Protein kinase 7 (PK7), Plasmodium falciparum 3D7 (PF3D7_0213400) (Q7YTF7 1-343): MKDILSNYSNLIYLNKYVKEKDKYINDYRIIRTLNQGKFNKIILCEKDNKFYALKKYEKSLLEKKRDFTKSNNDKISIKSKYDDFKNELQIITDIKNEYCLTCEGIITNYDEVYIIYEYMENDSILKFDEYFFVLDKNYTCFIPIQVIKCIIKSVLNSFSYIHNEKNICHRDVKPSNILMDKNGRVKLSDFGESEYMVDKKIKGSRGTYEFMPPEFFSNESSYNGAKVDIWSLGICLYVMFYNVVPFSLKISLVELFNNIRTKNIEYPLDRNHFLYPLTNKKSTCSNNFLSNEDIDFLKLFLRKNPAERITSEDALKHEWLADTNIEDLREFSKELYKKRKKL

[8] = molecular target: Calcium-dependent protein kinase 4 (Plasmodium falciparum (isolate 3D7)) (UniProt Q8IBS5); experiment: PfCDPK4 kinase inhibitors, biochemical, TCAMS library (AID 1159588; cut-off not given, nearly all actives have IC50 up to about 0.91 µM); settings: recombinant PfCDPK4, Kinase-Glo ATP depletion luminescence
Sequence of Calcium-dependent protein kinase 4 (Plasmodium falciparum (isolate 3D7)) (Q8IBS5 whole entry, looked up): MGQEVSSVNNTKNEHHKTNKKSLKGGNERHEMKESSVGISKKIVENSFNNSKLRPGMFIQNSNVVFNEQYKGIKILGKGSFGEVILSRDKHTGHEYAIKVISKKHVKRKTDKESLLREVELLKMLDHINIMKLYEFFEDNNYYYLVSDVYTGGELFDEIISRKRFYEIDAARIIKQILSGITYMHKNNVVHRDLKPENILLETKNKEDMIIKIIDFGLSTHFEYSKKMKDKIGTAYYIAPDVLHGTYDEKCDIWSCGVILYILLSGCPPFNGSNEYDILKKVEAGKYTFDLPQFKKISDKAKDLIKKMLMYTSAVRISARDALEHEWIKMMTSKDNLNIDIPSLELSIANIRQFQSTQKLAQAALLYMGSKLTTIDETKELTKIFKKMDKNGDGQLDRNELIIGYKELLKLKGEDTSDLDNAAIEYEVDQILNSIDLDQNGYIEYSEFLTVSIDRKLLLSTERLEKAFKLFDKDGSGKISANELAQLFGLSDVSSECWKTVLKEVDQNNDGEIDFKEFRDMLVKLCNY

N#Cc1c(N)nc(SCC(=O)Nc2cc(C(F)(F)F)ccc2Cl)c(C#N)c1-c1cccs1
active: growth inhibition [1] 96% | growth inhibition [4] 90%
inactive: inhibition [2] 23% | inhibition [3] -4% | outcome [5] | outcome [6] | outcome [7] | outcome [8]

COc1ccc2nccc([C@@H](O)CN3CCC(NC/C=C/c4cccnc4)CC3)c2c1
active: growth inhibition [4] 100%
inactive: growth inhibition [1] 19% | inhibition [2] -7% | inhibition [3] -2% | outcome [5] | outcome [6] | outcome [7] | outcome [8]

CN1CC=C(c2csc3ccc(NC(=O)Nc4ccc(-c5ccncc5)c5ccccc45)cc23)CC1
active: growth inhibition [1] 99% | growth inhibition [4] 93%
inactive: inhibition [2] 20% | inhibition [3] 1% | outcome [5] | outcome [6] | outcome [7] | outcome [8]

Oc1ccc2[nH]c(-c3ccc(F)cc3F)nc2c1CN1CCC(O)(c2ccccc2)CC1
inactive: inhibition [2] 16% | inhibition [3] -2% | outcome [5] | outcome [6] | outcome [7] | outcome [8]
active: growth inhibition [1] 70% | growth inhibition [4] 96%

O=C(Nc1cc(C(F)(F)F)cc(C(F)(F)F)c1)N1CCC(CCN2CCC(c3c[nH]c4ccccc34)CC2)CC1
active: growth inhibition [4] 91%
inactive: growth inhibition [1] 16% | inhibition [2] 17% | inhibition [3] 6% | outcome [5] | outcome [6] | outcome [7] | outcome [8]

COc1ccc(-c2cccc(NC(=O)c3cccc(C#N)c3)c2)cc1CN(C)CCO
inactive: growth inhibition [1] 30% | inhibition [2] 28% | inhibition [3] -7% | outcome [5] | outcome [6] | outcome [7] | outcome [8]
active: growth inhibition [4] 96%

N#CCCn1nc(-c2ccc(Cl)cc2)c2c(c1=O)CCCC2
active: growth inhibition [4] 94%
inactive: growth inhibition [1] 32% | inhibition [2] 0% | inhibition [3] -1% | outcome [5] | outcome [6] | outcome [7] | outcome [8]

C=CCNS(=O)(=O)c1ccc(NC(=O)C(C)Oc2ccc([N+](=O)[O-])cc2)cc1 (stereo not given)
inactive: inhibition [2] 14% | inhibition [3] -3% | outcome [5] | outcome [6] | outcome [7] | outcome [8]
active: growth inhibition [1] 100% | growth inhibition [4] 101%

CC(=O)Nc1ccc(C(=O)Nc2cccc(-c3ccc(-c4nc5c(C)cccc5[nH]4)cc3)c2)cn1
inactive: inhibition [2] 25% | inhibition [3] 4% | outcome [5] | outcome [6] | outcome [7] | outcome [8]
active: growth inhibition [1] 94% | growth inhibition [4] 100%

COc1ccc(CN2CCC(CN3CC4(OC3=O)c3ccccc3-c3ccccc34)C2)c(O)c1 (stereo not given)
active: growth inhibition [1] 79% | growth inhibition [4] 101%
inactive: inhibition [2] 22% | inhibition [3] -7% | outcome [5] | outcome [6] | outcome [7] | outcome [8]

OCCN1CCN(Cc2ccc(-c3cccc(-c4nc5ccc(F)cc5[nH]4)c3)cc2)CC1
active: growth inhibition [1] 61% | growth inhibition [4] 100%
inactive: inhibition [2] 21% | inhibition [3] -2% | outcome [5] | outcome [6] | outcome [7] | outcome [8]

Cc1cccc(-c2ccc(CNC3CCN(CC4Cn5c(=O)ccc6ccc(F)c4c65)CC3)cn2)c1 (stereo not given)
inactive: growth inhibition [1] 2% | inhibition [2] -2% | inhibition [3] -2% | outcome [5] | outcome [6] | outcome [7] | outcome [8]
active: growth inhibition [4] 90%

COc1ccc(C(C(=O)NC2CCN(C[C@H](O)c3ccnc4ccc(OC)cc34)CC2)N2CCN(c3ccc([N+](=O)[O-])cc3)CC2)cc1 (stereo not given in full)
active: growth inhibition [1] 80% | growth inhibition [4] 99%
inactive: inhibition [2] 17% | inhibition [3] -3% | outcome [5] | outcome [6] | outcome [7] | outcome [8]

CN1CCc2cc(CN3C[C@]4(C)C[C@H]3CC(C)(C)C4)c(O)cc2C(c2ccccc2)C1 (stereo not given in full)
inactive: inhibition [2] -4% | inhibition [3] -3% | outcome [5] | outcome [6] | outcome [7] | outcome [8]
active: growth inhibition [1] 88% | growth inhibition [4] 98%

O=S(=O)(Nc1cccc(CCN2CCC(N3CCCCC3)CC2)c1)c1ccc(-c2ccccc2)cc1
active: inhibition [2] 76% | growth inhibition [4] 100%
inactive: growth inhibition [1] 49% | inhibition [3] 1% | outcome [5] | outcome [6] | outcome [7] | outcome [8]

CC1CCN(c2nc(C(=O)Nc3cccc4c3CCCC4)c(C(C)C)s2)CC1
inactive: growth inhibition [1] 49% | inhibition [2] 14% | inhibition [3] 3% | outcome [5] | outcome [6] | outcome [7] | outcome [8]
active: growth inhibition [4] 96%

CC1CCC(C(C)C)C(OC(=O)CSc2nnc3c(n2)[nH]c2ccccc23)C1 (stereo not given)
inactive: inhibition [2] -5% | inhibition [3] -2% | outcome [5] | outcome [6] | outcome [7] | outcome [8]
active: growth inhibition [1] 74% | growth inhibition [4] 88%

FC(F)(F)c1ccc2nc(-c3ccc(-c4cccc(CN5CCCCC5)c4)cc3)[nH]c2c1
active: growth inhibition [1] 99% | growth inhibition [4] 100%
inactive: inhibition [2] 22% | inhibition [3] 2% | outcome [5] | outcome [6] | outcome [7] | outcome [8]

CCOC(=O)c1c[nH]c2c(sc3cc(OC)ccc32)c1=O
active: growth inhibition [1] 93% | growth inhibition [4] 96%
inactive: inhibition [2] -6% | inhibition [3] 3% | outcome [5] | outcome [6] | outcome [7] | outcome [8]

CN(C)CCCc1cc(NC(=O)Nc2cccc(Cl)c2Cl)ccc1I
active: growth inhibition [4] 102%
inactive: growth inhibition [1] 45% | inhibition [2] 12% | inhibition [3] 1% | outcome [5] | outcome [6] | outcome [7] | outcome [8]

Cc1cc(N[C@@H](Cc2ccccc2)C(=O)NCCOc2ccccc2)nc(NCc2ccccc2C)n1
inactive: inhibition [2] 32% | inhibition [3] -3% | outcome [5] | outcome [6] | outcome [7] | outcome [8]
active: growth inhibition [1] 80% | growth inhibition [4] 100%

CCCn1cc2c(ccc3nc(N)nc(N)c32)n1
inactive: growth inhibition [1] 0% | inhibition [3] 5% | outcome [5] | outcome [6] | outcome [7] | outcome [8]
active: inhibition [2] 65% | growth inhibition [4] 95%

Cc1cccc2[nH]c(-c3cccc(-c4ccc(NC(=O)N[C@@H]5C[C@H]5c5ccccc5)cc4)c3)nc12
inactive: growth inhibition [1] 49% | inhibition [2] 25% | inhibition [3] 6% | outcome [5] | outcome [6] | outcome [7] | outcome [8]
active: growth inhibition [4] 98%

c1ccc(CN2CCC(NCc3ccccc3-c3ccc(CNC4CCCC4)cc3)CC2)cc1
active: growth inhibition [4] 102%
inactive: growth inhibition [1] 33% | inhibition [2] 38% | inhibition [3] 1% | outcome [5] | outcome [6] | outcome [7] | outcome [8]

CCC(CC)CN1C(=O)C(c2ccccc2)(c2ccccc2)N=C1N
inactive: inhibition [2] 14% | inhibition [3] -3% | outcome [5] | outcome [6] | outcome [7] | outcome [8]
active: growth inhibition [1] 81% | growth inhibition [4] 97%

CCc1nc2c(cnn2CC)c(NC2CCOCC2)c1CNC(=O)N1CCOCC1
inactive: growth inhibition [1] 48% | inhibition [2] 0% | inhibition [3] 4% | outcome [5] | outcome [6] | outcome [7] | outcome [8]
active: growth inhibition [4] 98%

CCc1ccc(C2CCN(CCCCNC(=O)c3ccc(NC(=O)c4ccc(Cl)cc4)cc3)CC2)cc1
active: growth inhibition [1] 63% | growth inhibition [4] 100%
inactive: inhibition [2] 15% | inhibition [3] -3% | outcome [5] | outcome [6] | outcome [7] | outcome [8]

COc1ccccc1CNC(=O)c1cc(C2CC2)nc2c1cnn2C(C)C
active: growth inhibition [1] 92% | growth inhibition [4] 94%
inactive: inhibition [2] 47% | inhibition [3] 5% | outcome [5] | outcome [6] | outcome [7] | outcome [8]

CCCc1ccc(Nc2nc(C)cc(N(CC)CCCN3CCCCC3)n2)cc1
active: growth inhibition [1] 95% | growth inhibition [4] 101%
inactive: inhibition [2] 48% | inhibition [3] 5% | outcome [5] | outcome [6] | outcome [7] | outcome [8]

c1cncc(CCNCc2cccc(-c3ccc(-c4nc5ccccc5[nH]4)s3)c2)c1
inactive: inhibition [2] 8% | inhibition [3] -1% | outcome [5] | outcome [6] | outcome [7] | outcome [8]
active: growth inhibition [1] 97% | growth inhibition [4] 100%

O=C(/C=C/c1ccc(Cl)c(Cl)c1)NCCCCCN1CCC(c2c[nH]c3ccc(O)cc23)CC1
active: growth inhibition [4] 101%
inactive: growth inhibition [1] 0% | inhibition [2] 20% | inhibition [3] 3% | outcome [5] | outcome [6] | outcome [7] | outcome [8]

Cc1ccc(-c2nc(N3CCN(C(=O)c4ccco4)CC3)c3ccccc3n2)cc1
inactive: inhibition [2] -8% | inhibition [3] 3% | outcome [5] | outcome [6] | outcome [7] | outcome [8]
active: growth inhibition [1] 75% | growth inhibition [4] 90%

Cc1ccc(-c2cc(C(=O)Nc3ccc(S(=O)(=O)N4CC(C)OC(C)C4)cc3)[nH]n2)c(O)c1 (stereo not given)
active: growth inhibition [1] 98% | growth inhibition [4] 91%
inactive: inhibition [2] 16% | inhibition [3] -1% | outcome [5] | outcome [6] | outcome [7] | outcome [8]

CN1CCCN(Cc2ccc(-c3ccc(NC(=O)c4ccc(Cl)cc4)cc3)cc2)CC1
inactive: inhibition [3] 3% | outcome [5] | outcome [6] | outcome [7] | outcome [8]
active: growth inhibition [1] 67% | inhibition [2] 58% | growth inhibition [4] 96%

Cc1[nH]c(C)c([N+](=O)[O-])c(=O)c1-c1ccc(Oc2ccc(OC(F)(F)F)cc2)cc1
inactive: inhibition [2] -2% | inhibition [3] -2% | outcome [5] | outcome [6] | outcome [7] | outcome [8]
active: growth inhibition [1] 97% | growth inhibition [4] 97%

CC(CN1CCN(C)CC1)C(=O)Nc1ccc(-c2csc(-c3nc4ccccc4[nH]3)c2)cc1 (stereo not given)
inactive: growth inhibition [1] 26% | inhibition [2] 15% | inhibition [3] -4% | outcome [5] | outcome [6] | outcome [7] | outcome [8]
active: growth inhibition [4] 93%

CN1CCN(Cc2ccc(-c3cc4c(Nc5ccc(OCc6cccc(F)c6)c(Cl)c5)ncnc4s3)[nH]2)CC1
active: growth inhibition [1] 99% | growth inhibition [4] 101%
inactive: inhibition [2] 23% | inhibition [3] 2% | outcome [5] | outcome [6] | outcome [7] | outcome [8]

O=C(/C=C/c1ccc(Cl)c(Cl)c1)NCCCCCN1CCC(NC(=S)Nc2ccc(Cl)cc2Cl)CC1
inactive: growth inhibition [1] 47% | inhibition [3] -1% | outcome [5] | outcome [6] | outcome [7] | outcome [8]
active: inhibition [2] 53% | growth inhibition [4] 99%

Cc1cc2[nH]c(-c3ccc(C(=O)NCCCN4CCN(c5cccc(Cl)c5)CC4)cc3F)nc2cc1Cl
active: growth inhibition [1] 79% | growth inhibition [4] 99%
inactive: inhibition [2] -2% | inhibition [3] 5% | outcome [5] | outcome [6] | outcome [7] | outcome [8]

Cc1ccccc1C1CCN(C2CCC(NC(=O)C3=Cc4cc(Cl)ccc4OC3)CC2)CC1 (stereo not given)
inactive: inhibition [3] 0% | outcome [5] | outcome [6] | outcome [7] | outcome [8]
active: growth inhibition [1] 99% | inhibition [2] 51% | growth inhibition [4] 100%
